Data published in ChEMBL document CHEMBL4513216, “Probing the Open Global Health Chemical Diversity Library for Multistage-Active Starting Points for Next-Generation Antimalarials” (ACS Infect Dis, 2020).
Hit rate of the full screen: of about 65,000 compounds, about 2,100 (3.2%) showed an effect of 50% or more. The median lay at about -52%. The full list was thinned out, with strong results kept by preference.

system: Plasmodium falciparum; experiment: Screen against P. falciparum Asexual Blood Stage (ABS), at 5uM; format: functional, Dd2; details: tested at 5 uM

Compound	INHIBITION [%]
C[C@H]1C[C@@H]2CCN(Cc3ccco3)C[C@H]2O1	-32
Fc1cnc(N2CC3(CCN(CC4CC4)C3)C2)nc1	-62.7
CC(=O)N1CCOCC2(CN(Cc3ccccn3)CCO2)C1 (stereo not drawn)	-107
O=C(Cc1ccccn1)N1CCN2C[C@H](Oc3cccc(F)c3)C[C@H]2C1	-85.6
Cc1nn(C2CCCC2)c2c1C(c1ccc3c(c1)OCO3)SCC(=O)N2 (stereo not drawn)	6.36
Cn1cc(CN2C[C@@H]3CCC[C@@H](OCc4cccnc4)[C@@H]3C2)cn1	-74.7
O=C(NCc1ccccn1)[C@H]1COC[C@H]2CN(CC3CC3)C[C@H]21	-35.7
COCCN1CCN(c2ccc(C)nn2)Cc2cccnc21	-2.72
COc1ccc(CC(C)Nc2cccc(F)c2)cc1 (stereo not drawn)	-65.5
COc1ccc(-c2c(C)nn3c(=N)c(C#N)n[nH]c23)cc1OC	87.8
CCc1ccc(CN(CCN(C)C)Cc2ccc(C)s2)nc1	91.9
Cc1nn(C)cc1C1=NS(=O)(=O)N(C)C(C(=O)Nc2ccc(Cl)cc2)=C1	83.4
O=C(NC[C@H]1C[C@@H]2CCN1C[C@@H]2CN1CCCCC1)Nc1ccccc1	-34.9
COc1ccccc1C1(CNCc2ccc(C#N)cc2)CCOCC1	76.6
CS(=O)(=O)CCCNC1(c2ccc(Br)cc2)CCC1	78.5
CC(C)Nc1cc(-c2c[nH]nc2C2CCN(C(=O)C3CCC3)C2)ccn1 (stereo not drawn)	83.7
O=C(O)[C@]12CCCN(C3CCOC3)C[C@H]1CN(c1ncccn1)C2 (stereo partly drawn)	-128
c1cnc(NCc2cncc3c2CCN(CC2CC2)C3)nc1	-95
CC(C)OC(=O)N1C[C@@H]2CC[C@H]1CN(Cc1cccnc1)C2	-128
Cc1ccc(CN2C[C@H]3OC(=O)N(Cc4ccccn4)[C@H]3C2)o1	-74.6
O=C(C1CC1)N1CC2(CCNCC2)C1	-76.2
CCCN1CCN(Cc2nccn2CC)C(C)C1 (stereo not drawn)	-101
CCN(CC)C[C@H]1CN2CC[C@H]1C[C@@H]2CNC(=O)c1ccco1	-97.7

Compound	INHIBITION [%]
Cc1cccc(Nc2ccc(C3CCCCN3)cn2)n1 (stereo not drawn)	81.4
O=C1C[C@H]2[C@@H](CCN2Cc2ccccn2)N1Cc1cccnc1	-99.2
Cc1ccc(C(CCNCCCN(C)C)C2CCOC(C)(C)C2)cc1 (stereo not drawn)	83.6
CCN(C)C[C@@H]1CN(S(=O)(=O)c2cccc(Cl)c2)C[C@@H]1CO	75.3
COc1ccc(CC(=O)N2CCN(Cc3ccco3)C[C@H]2C)cc1OC	-28.9
CC(C)N1CCO[C@H]2CN(C(=O)c3ccncc3)C[C@H]21	-69.9
COc1cc(CNC(C)Cn2cccn2)cc(OC)c1OC (stereo not drawn)	-12.2
Cc1nc(CC(=O)N2CCN(CCOc3ccccc3)CC2)cs1	-22.5
COCCN1CCCC12CCCN(c1ncccn1)C2 (stereo not drawn)	-47.3
COCCO[C@H]1COCCN(C2CCN(C)CC2)C1	-110
O=C1[C@H]2CN(Cc3ccc(F)cc3)C[C@H]2CN1c1cncnc1	2.38
c1cc(CN2CC[C@@H]3CN(c4cnccn4)C[C@@H]3C2)ccn1	-72.2
NCC(=O)N1CCCCC1c1ccc(F)cc1 (stereo not drawn)	85.3
O=C(NCc1ccccn1)[C@]12COC[C@H]1CN(C1CCC1)C2	-26.3
COc1ccc(CNC(C)c2ccc(Cl)cc2)c(OC)c1OC (stereo not drawn)	80.9
COC1CCC[C@@H]2CN(Cc3csc(C)n3)C[C@H]12 (stereo partly drawn)	24.8
Cn1nc(-c2ccccc2)cc1[C@H]1CN2CC[C@H]1C[C@@H]2CNS(C)(=O)=O	15
Fc1ccc2[nH]c(C3CCCN3Cc3c[nH]cn3)nc2c1 (stereo not drawn)	81
Cc1ccc(CC(=O)N2CCN(CC(O)C(C)(C)C)CC2)cn1 (stereo not drawn)	-202
Cc1noc(C)c1CN1CCO[C@H]2CN(Cc3cncn3C)C[C@H]21	-42.6
CCN(CC)C(=O)c1ccc(NC(=O)CNc2ccc(F)cc2Cl)cc1	-91.8
CC(O)CN1CCC(CNCc2cccc(Br)c2)CC1 (stereo not drawn)	87.8
CC(C)c1ncc2c(n1)CN(CCCc1nc3ccccc3o1)CC2	70.3

Compound	INHIBITION [%]
CCC(O)CN1CCN(C(=O)Cc2ccccc2Cl)CC1 (stereo not drawn)	-113
Cn1nc(-c2cccs2)cc1[C@H]1CN2CC[C@H]1C[C@@H]2CN	-26
CC(C)(C)CN1CCCC2(CCN(C(=O)c3ccc(O)nc3)C2)C1 (stereo not drawn)	-154
c1cnc(N2CC[C@@H]3CN(Cc4ccncc4)CCO[C@@H]3C2)nc1	-103
CC(C)CN1CCCC2(CCN(c3ccc(C#N)cn3)C2)C1 (stereo not drawn)	9.73
CN(C)Cc1cncc2c1CCN(C1CCOCC1)C2	-179
CCc1ncc(CN(CCc2ccccc2)Cc2cccs2)cn1	-80.9
CCN(C)CC1CCN(S(=O)(=O)c2cc(C)c(F)cc2Cl)C1 (stereo not drawn)	79.3
CNc1ncccc1C(=O)N1CCN(C)C2(CCN(C)CC2)C1	-111
Cn1ncc2c(N3CCCC4(CCNC4)C3)nc(C(C)(C)C)nc21 (stereo not drawn)	38.2
Cc1c(C)n(CC(O)CN2CCN(CCO)CC2)c2c(Cl)cccc12 (stereo not drawn)	88.6
O=C(Cc1c[nH]c2ccccc12)N1CCC(Nc2ccccc2)CC1	-7.04
c1cc(CN2CCOCC3(CCNCC3)C2)ccn1	-114
CN(c1ncccc1C#N)C1CCN(Cc2ccncc2)CC1	-82.3
Cc1nnc([C@@H]2C[C@H]3CN(C4CCC4)C[C@H]3O2)[nH]1	-81.6
COc1ccnc(N2C[C@H]3CC[C@@H](C2)N(CC2CC2)C3)n1	4.16
Cc1ccc(CC(=O)N2CCN(C3CCOC3=O)CC2)cc1 (stereo not drawn)	-27.2
COCC(C)NC(=O)c1cn(C(C)(C)C)c2ncccc12 (stereo not drawn)	-120
Cc1cccc(CN2C[C@@H]3OCCN(C)[C@@H]3C2)n1	-14.4
O=C(Nc1cccnc1)[C@H]1CN(Cc2nccs2)C[C@H]2OCC[C@@H]12	-93.3
COc1cccc(OC)c1CNC(Cc1ccsc1)c1ccc(C)cn1 (stereo not drawn)	92.5
NC(=O)C1CN(C(=O)Nc2cc(Cl)cc(Cl)c2)CCO1 (stereo not drawn)	84.9
